Compounds with a hit are over-represented: about 27% of the library has one in this group of screens.
CYP2C9 inhib – blocks human cytochrome P450 2C9. inhibition, % at 5 µM. CYP2C9 Supersomes, luciferin-H conversion, luminescence. P11712. actives 20% (n = 96,000);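 active means blocking of liver enzyme CYP2C9 beyond about 50% at 5 µM, limit read from the data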
Target sequence (P11712 whole entry, looked up): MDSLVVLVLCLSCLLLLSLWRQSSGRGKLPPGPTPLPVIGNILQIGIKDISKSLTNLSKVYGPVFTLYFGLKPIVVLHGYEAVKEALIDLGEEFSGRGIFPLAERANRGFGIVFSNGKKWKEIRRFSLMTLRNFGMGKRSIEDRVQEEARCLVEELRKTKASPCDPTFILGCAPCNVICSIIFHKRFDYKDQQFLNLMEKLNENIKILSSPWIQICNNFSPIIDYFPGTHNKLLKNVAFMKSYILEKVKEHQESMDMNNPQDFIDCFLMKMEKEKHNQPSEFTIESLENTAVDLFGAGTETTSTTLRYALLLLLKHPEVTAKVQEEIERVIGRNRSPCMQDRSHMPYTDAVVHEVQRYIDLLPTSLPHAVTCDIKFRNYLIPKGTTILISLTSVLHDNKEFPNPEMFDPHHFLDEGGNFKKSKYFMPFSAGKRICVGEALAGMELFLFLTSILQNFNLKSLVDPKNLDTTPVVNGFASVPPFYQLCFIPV
sEH activator – soluble epoxide hydrolase (human) activation. actives 0.04% (n = 91,000). purified human sEH enzymatic activity, activator screen. activation, % at 2 µM. P34913; in the data active means activation above about 37%
CYP2C19 act – cytochrome P450 2C19 (human) activation. P33261. recombinant CYP2C19, luciferin-H EGE luminescence; stronger effect = higher value; 0 = fully inhibited enzyme, 1 = untreated enzyme. activation factor at 5 µM. 96,000 tested, under 10 active;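 active means activation factor of at least 2 at 5 µM in the primary screen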
CYP2C9 activ – CYP2C9 (human) activation; P11712; recombinant CYP2C9, luciferin-H conversion, luminescence; stronger effect = higher value; factor 1 = untreated enzyme, 0 = blocked; activation factor at 5 µM; actives 1.4% (n = 96,000);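 active means activation factor of 2 or more for CYP2C9 at a 5 µM dose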
sEH inhibitor – inhibitors of human soluble epoxide hydrolase. P34913. recombinant human sEH enzymatic activity assay. inhibition, % at 2 µM. actives 0.34% (n = 91,000); in the data active means inhibition above about 80%
CYP2C19 inh – inhibitors of human CYP2C19; CYP2C19 Supersomes, luciferin-H EGE luminescence, 30 min; inhibition, % at 5 µM; actives 21% (n = 96,000); AID 778;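 active means CYP2C19 inhibition above a set limit at 5 µM in the primary screen, cut at about 50% in these data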
Each line names hits and unclear results; the compound was inactive in the other large screens.

COc1cc(CNCc2ccccn2)ccc1OCc1c(Cl)cccc1Cl	CYP2C19 inh 69
COc1ccc(/C=C2\CCCC3C2=NN(C(=O)COC(=O)CNC(=O)c2ccccc2)C3c2ccc(OC)cc2)cc1 (stereo not given)	CYP2C9 inhib 74
O=c1c2cc(N3CCOCC3)ccc2[nH]c(=S)n1Cc1ccco1	CYP2C9 inhib 53.0 (no result: sEH activator, sEH inhibitor)
c1ccc2c(c1)ncn2Cc1nnc2sc(-c3ccncc3)nn12	CYP2C19 inh 78.5
COc1ccc(Br)cc1C1N2CC3(C)CN1CC(C)(C2)C3=O (stereo not given)	CYP2C19 inh 77.3 (no result: sEH activator, sEH inhibitor)
CCOC(=O)C(NCc1ccc2c(c1)OCO2)(NC(=O)c1ccccc1)C(F)(F)F (stereo not given)	CYP2C9 inhib 74, CYP2C19 inh 96
O=C(NCC(=O)N(Cc1ccccc1)C(C(=O)NCC1CCCO1)c1ccccc1)c1cccs1 (stereo not given)	none
O=S(=O)(c1ccc(Cl)cc1)N1CCN(C2CCN(Cc3ccccc3)CC2)CC1	none
CC(C)OC(=O)CSc1nc(N)c(C#N)c(-c2cccs2)c1C#N	none
Cc1ccc(-c2nnn(CC(=O)NC3CCCc4ccccc43)n2)cc1 (stereo not given)	none
CCCOc1nc(N)c(C#N)c(-c2ccccc2F)c1C#N	none
CS(=O)(=O)N(CC(O)Cn1c2ccccc2c2ccccc21)c1ccccc1 (stereo not given)	CYP2C9 inhib 97, CYP2C19 inh 96
Cc1cc(C)cc(NC(=O)C2CCN(S(=O)(=O)c3c(C)n[nH]c3C)CC2)c1	none (no result: sEH activator, sEH inhibitor)
COCC(=O)N(c1ccc(C(C)C)cc1)C1C=CS(=O)(=O)C1 (stereo not given)	none
CC(=O)N1CCc2cc(NC(=O)c3ccc(C)cc3)ccc21	none
CCOc1ccc(NC(=O)CSc2nnc(-c3ccccc3Cl)n2Cc2ccco2)cc1	CYP2C9 inhib 96, CYP2C19 inh 86
O=C(CN(C(=O)CCC(=O)Nc1nccs1)c1ccc2c(c1)OCCO2)NCc1ccco1	none (no result: sEH activator, sEH inhibitor)
CN(C)/C=C1/Sc2ccccc2C1=O	none (no result: sEH activator, sEH inhibitor)
COC(=O)c1cc(NS(=O)(=O)c2ccc(OC)c(OC)c2)ccc1Cl	CYP2C9 inhib 80, CYP2C19 inh 100
O=C(COc1ccccc1Cl)NCCCN1CCOCC1	CYP2C19 inh 57
c1cc(-c2nc3cc(Cc4ccc5oc(-c6ccncc6)nc5c4)ccc3o2)ccn1	CYP2C9 inhib 51.1 (no result: sEH activator, sEH inhibitor)
CN(C)C=Nc1ncc2c([nH]c3ccccc32)c1C#N	CYP2C19 inh 63.1
COC(=O)[C@H](CCSC)NC(=O)NCc1ccc(S(N)(=O)=O)cc1	none
CCOC(=O)CSc1nnc(C2CCCCC2)n1C	none (no result: sEH activator, sEH inhibitor)
CN1CCc2nc(SCC(=O)Nc3ccc(F)cc3)c(C#N)cc2C1	CYP2C9 inhib 75.0, CYP2C19 inh 89.5
O=C(c1ccccc1)c1cccc(NC(=O)C2CC2)c1	CYP2C19 inh 62
Cc1nn(Cc2ccc([N+](=O)[O-])cc2)c(=O)n1N(C)c1ncc(C(F)(F)F)cc1Cl	none
CCn1cc(Cl)c(C(=O)Nc2nc3ccccc3n2CCN2CCCCC2)n1	none
CC(c1ccco1)N(C(=O)C12CC3(C)CC(C)(CC(C)(C3)C1)C2)c1ccccn1 (stereo not given)	none
C=CCn1c(CSCc2ccc(C)cc2)nnc1SCC(=O)NCc1ccccc1	CYP2C9 inhib 79, CYP2C19 inh 80
Cc1nc2sc(C(c3ccc(C(C)C)cc3)N3CCN(CCO)CC3)c(O)n2n1 (stereo not given)	none (no result: sEH activator, sEH inhibitor)
COc1ccc(CCNC(=O)COc2ccc(S(=O)(=O)NC3CCCCC3)cc2Cl)cc1	CYP2C9 inhib 85, CYP2C19 inh 64
COc1ccc(C2c3sc(=O)[nH]c3SC3C(=O)N(c4ccccc4)C(=O)C32)cc1 (stereo not given)	CYP2C9 inhib 81, CYP2C19 inh 62
CC(C)C1Cc2c(sc3[nH]c(=S)n(Cc4ccccc4)c(=O)c23)CO1 (stereo not given)	CYP2C9 inhib 76.9
Cc1[nH]nc(SCC(=O)N2CCC(C)CC2)c1[N+](=O)[O-]	none
O=C(CN(CCc1ccccc1)C(=O)CNS(=O)(=O)c1ccc(F)cc1)NCC1CCCO1 (stereo not given)	none
CCOc1ccc(CCNC(=O)COC(=O)c2ccco2)cc1OCC	CYP2C9 inhib 69, CYP2C19 inh 52
CCOc1ccc(Nc2oc(-c3ccccc3Cl)nc2C#N)cc1	CYP2C9 inhib 76
COc1cc(C)c(C(N)=O)c(OC)n1	none (no result: sEH activator, sEH inhibitor)
Cc1cc(C)c(C#N)c(SCc2cc3c(cc2Cl)OCO3)n1	none
Cn1c(=O)[nH]c(=O)c2c1nc(Br)n2CC(O)COc1ccccc1 (stereo not given)	none
Cc1onc(-c2ccccc2)c1C(=O)Oc1cccnc1	CYP2C19 inh 51
O=C(NCC1CCS(=O)(=O)C1)NCC1CCS(=O)(=O)C1 (stereo not given)	none
COc1ccc(S(=O)(=O)N2CCC(C(=O)NCc3ccccn3)CC2)cc1OC	none
Brc1ccc(-c2nc3ncccn3c2NC2CCCCC2)o1	CYP2C9 inhib 56
COc1ccc(-n2c(CCc3ccccc3)nnc2SCC(=O)NCc2ccccc2)cc1	none
CCOc1ccc(NC(=O)Nc2cc(C)ccc2F)cc1	CYP2C19 inh 74.7
Cc1sc2nc(C3CC3)nc(N3CCN(S(=O)(=O)c4ccc(F)cc4)CC3)c2c1C	CYP2C9 inhib 59
CCOc1ccc2[nH]c(=O)c(CN(CCO)C(=O)CC)cc2c1	none
CC(C)Oc1ccc(C(=O)N2CCCc3ccccc32)cc1	CYP2C19 inh 97
CCOC(=O)c1ccccc1NC(=O)Nc1ccc(OC)c(OC)c1	none
Cc1ccc(C(C(=O)NC2CCCCC2)N(CCC(C)C)C(=O)CNC(=O)c2ccco2)o1 (stereo not given)	CYP2C19 inh 52.8
O=C(Cn1nnc(-c2cccs2)n1)N1c2ccccc2Sc2ccc(C(F)(F)F)cc21	none (no result: CYP2C9 inhib, CYP2C19 act, CYP2C9 activ, CYP2C19 inh)
Cc1nn(Cc2ccccc2)c(C)c1NC(=O)c1cc2nc(-c3ccco3)cc(C(F)(F)F)n2n1	none
Cc1noc(C)c1COc1cccc(C(=O)Oc2ccc3c(c2)OCO3)c1	CYP2C9 inhib 88, CYP2C19 inh 67
COc1ccc(-c2oc3ccccc3c(=O)c2OC(=O)c2ccc(C)cc2)cc1	CYP2C9 inhib 89, CYP2C19 inh 84
CC(C)N=C(Nc1ccc(Cl)cc1)c1cccnc1	none
CCC(CC)C(=O)Nc1c2c(nn1-c1ccc(OC)cc1)CS(=O)C2 (stereo not given)	none
Cc1cc(NC(=O)CSc2nc(-c3ccc(F)cc3)cs2)no1	none (no result: sEH activator, sEH inhibitor)
CCCCCN(C(=O)COC(=O)c1ccc(Br)o1)c1c(N)n(CCCC)c(=O)[nH]c1=O	none
CCN(CC)C(=O)C(Sc1ccccc1)c1ccccc1 (stereo not given)	CYP2C19 inh 90
Cc1cc(NC(=O)CSc2nnc(COc3cccc(C)c3C)n2Cc2ccco2)no1	none
CCOC(=O)COc1cc2c3c(c(=O)oc2cc1C)CCCC3	CYP2C9 inhib 60
CCN(CC)S(=O)(=O)c1ccc(S(=O)(=O)N(CC(=O)Nc2ccccc2)Cc2ccco2)cc1	none (no result: CYP2C9 inhib, CYP2C19 act, CYP2C9 activ, CYP2C19 inh)
CCCc1[nH]nc2c1C(CCc1ccccc1)C(C#N)=C(N)O2 (stereo not given)	CYP2C9 inhib 68.8, CYP2C19 inh 76.7
